# Compound activity: PubChem, National Center for Advancing Translational Sciences (NCATS)
# Shown are actives, neighbours in structure and some others; about 18% of the full set was active somewhere.
# PLK1 PBD block: qHTS for Inhibitors of PLK1-PDB (polo-like kinase 1 - polo-box domain): Primary Screen; Serine/threonine-protein kinase PLK1 (Homo sapiens), P53350; Plk1 PBD binding of FITC phosphopeptide, fluorescence polarization; Potency, µM, for the others: max response, negative = inhibition, actives largely listed as inhibitors; 360,000 tested, 2.8% active; AID 720504, 2013; also: series mostly up to about 57 µM; nearly all actives have a fitted effect of over 65% in size
# Target sequence (P53350 whole entry, looked up, the tested form may be a part): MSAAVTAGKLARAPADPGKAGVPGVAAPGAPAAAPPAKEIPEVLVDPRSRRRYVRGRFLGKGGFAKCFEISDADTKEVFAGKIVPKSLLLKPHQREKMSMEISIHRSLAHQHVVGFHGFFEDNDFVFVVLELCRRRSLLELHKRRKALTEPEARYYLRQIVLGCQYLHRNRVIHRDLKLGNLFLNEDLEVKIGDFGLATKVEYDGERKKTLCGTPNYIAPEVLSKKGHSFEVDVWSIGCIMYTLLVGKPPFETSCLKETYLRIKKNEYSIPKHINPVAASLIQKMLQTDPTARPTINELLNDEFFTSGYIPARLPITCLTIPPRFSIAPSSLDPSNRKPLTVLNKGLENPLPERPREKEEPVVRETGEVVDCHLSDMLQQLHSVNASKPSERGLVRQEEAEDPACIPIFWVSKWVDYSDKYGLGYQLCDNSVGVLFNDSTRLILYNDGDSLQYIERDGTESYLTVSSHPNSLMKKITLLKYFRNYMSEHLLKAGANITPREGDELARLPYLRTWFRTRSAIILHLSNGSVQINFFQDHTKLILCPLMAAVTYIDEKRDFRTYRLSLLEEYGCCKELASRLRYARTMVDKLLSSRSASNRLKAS
# TDP1 block: qHTS Assay for Inhibitors of Tyrosyl-DNA Phosphodiesterase (TDP1); recombinant TDP1, AlphaScreen DNA substrate cleavage; Potency, µM (series often up to 130 µM), for inactives: top-dose activity change, negative = inhibition, usual class: inhibitors; 350,000 tested, 0.28% active; also: nearly all actives have a fitted effect of over 40% in size
#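 Steps: enzyme plus compound, 15 min RT; add biotin/phosphotyrosine-FITC oligonucleotide (15 nM final), react 5 min; add donor/acceptor beads (10 ug/ml final), 10 min; read AlphaScreen. Tdp1 at 1 nM final.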
# DT40 TDP1 no CPT: qHTS for Inhibitors of human tyrosyl-DNA phosphodiesterase 1 (TDP1): qHTS in cells in absence of CPT | DT40 Tdp1-/- hTDP1 cells, no CPT, ATP luminescence, 48 h | Potency, µM (doses to about 46.2 µM), inactives show at the highest dose activity change, negative = growth inhibition, usual class: inhibitors | 420,000 tested, 15% active | AID 686978, 2013; also: nearly all actives have a fitted effect of over 55% in size
#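 Seeded 400 DT40-hTDP1 cells/well (vehicle DMSO, no 20 nM CPT); pinned compounds; ≥48 hr at 37 °C; CellTiter-Glo luminescence as viability measure.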
# VDR inhibitor: Inhibitors of the vitamin D receptor (VDR): qHTS; VDR-SRC2-3 peptide fluorescence polarization, 2 h; Potency, µM, inactives show max response, negative = inhibition, most hits filed as inhibitors; 400,000 tested, 0.93% active
#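 Two reagent solutions held at 4 deg C in the dark were dispensed, compounds pinned at 23 nl, and the mixture incubated 2 h at room temperature. Read-out: fluorescence polarization of VDR–SRC2-3 peptide binding.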
# DT40 TDP1 CPT: qHTS for Inhibitors of human tyrosyl-DNA phosphodiesterase 1 (TDP1): qHTS in cells in presence of CPT; chicken DT40 Tdp1-/-;hTDP1 cells + 20 nM CPT, ATP luminescence, 48 h; Potency, µM (series often up to 46.2 µM), without a hit: at the top dose activity change, negative = growth inhibition, most hits filed as inhibitors; 420,000 tested, 12% active; also: nearly all actives have a fitted effect of over 55% in size
#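 Chicken DT40 Tdp1-/- cells stably complemented with human TDP1 were seeded at 400 cells/well in medium containing 20 nM camptothecin, exposed to pin-transferred compounds, and grown at 37 °C for at least 48 hr. Viability was read as ATP luminescence.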
# GCN5L2 inh: qHTS Assay for Inhibitors of GCN5L2; Histone acetyltransferase KAT2A (Homo sapiens), Q92830; GCN5L2 HAT assay, ThioGlo1 CoA-SH fluorescence; Potency, µM (highest dose often 58.9 µM), for inactives: at the highest dose activity change, negative = inhibition, most hits filed as inhibitors; 390,000 tested, 0.21% active; AID 504327, 2011
#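 qHTS, 1536-well. 20nM enzyme, pH 7.5 HEPES/EDTA/Tween-20 buffer; 15 min compound preinc., RT. Start: 75uM H3(1-25), 70uM AcCoA, 50uM ThioGlo1. Read Ex340/Em540 at t=0 (autofluorescence flag) and t=20 min.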
# The depositor's hits bear a star; ? = inconclusive; / = not tested or not shown; [ ] = another dose, or the depositor's remark. Calls follow the shape of the dose curve; as a rule, active = well fitted curve in the direction sought with a large enough effect; inconclusive = small, poorly fitted or top-dose-only effect, or another doubt; inactive = no such curve, though single readings can be large; an effect the other way counts as inactive or inconclusive. % is scaled to controls: 0 for no effect and ±100 for the full control effect; potency is read from the fitted curve at half-maximal effect.
SMILES,PLK1 PBD block,TDP1 block,DT40 TDP1 no CPT,VDR inhibitor,DT40 TDP1 CPT,GCN5L2 inh
Cc1ccc(CCNc2ncnc3onc(C)c23)cc1,/,-4%,0.82µM*,8%,1.8µM*,10%
Cn1cc(S(=O)(=O)c2ccccc2)c(=O)c2cc(Cl)ccc21,27µM*,0%,?,?,16µM*,3%
Cc1ccc(/C=C(\CCC(=O)O)c2nc3ccccc3s2)cc1[N+](=O)[O-],?,6%,-11%,-21%,-16%,3%
Cc1cc(=O)oc2cc(OCC(=O)NC3(C#N)CCCCC3)c(Cl)cc12,-1%,-3%,?,-2%,-7%,-6%
Cn1c(Sc2ccc(Cl)cc2)c(C=O)c2ccccc21,-7%,-4%,21µM*,15%,?,-2%
Cc1cccc(/C=C(\C(=O)O)c2ccc(S(=O)(=O)N3CCCC3)s2)c1,-29%,11µM*,-1%,-16%,-16%,?
Cc1cccc(C)c1NC(=O)CSc1cc(C(=O)c2nccn2C)c2ccccc2n1,0%,3%,?,-18%,2%,1%
COc1ccccc1NCC(=O)c1ccc(Cl)cc1,-12%,/,?,79µM*,-27%,9%
CC1=NN(c2ccc(C(=O)O)cc2)C(=O)/C1=C/c1ccc(-c2ccccc2F)o1,/,/,/,/,/,0%
CC(=O)CSc1nsc(SCC(C)=O)c1C#N,?,5%,18µM*,-14%,18µM*,2%
Cc1ccc(N(C)C(CNS(=O)(=O)c2ccccc2)c2ccccc2)cc1 (stereo not given),/,8%,?,7%,?,-11%
CCOc1ccccc1CNC(=O)c1ccc(NC(=O)C2=CSCCO2)cc1,3%,3%,23µM*,13%,?,-18%
O=C(NC1CCCCC1)C1CC(=O)N(c2cccc([N+](=O)[O-])c2)C1 (stereo not given),-3%,3%,?,-9%,?,-2%
CCOc1ccc(S(=O)(=O)n2nc(C)cc2C)c2ccccc12,-4%,1%,?,16%,23µM*,-3%
COc1cc(CNC(C)(C)C)cc(Br)c1OCc1cccs1,-5%,1%,15µM*,7%,?,-22%
S=C(NCC1CCCO1)c1ccc(Br)cc1 (stereo not given),12µM*,7%,?,?,?,-10%
COc1ccc(C=CC(=O)c2cc(O)ccc2O)cc1,-2%,/,?,?,?,/
COCCNC(=O)/C(C#N)=C/c1c(N2CCN(c3ccccc3)CC2)nc2c(C)cccn2c1=O,?,/,?,0%,23µM*,-9%
Cc1ccc2nc(-c3ccc4c(c3)NC(=O)CO4)cn2c1,-13%,5%,?,0%,0%,-28%
Cc1ccc(-c2nn(-c3ccccc3)cc2/C=N/NC(=O)c2ccncc2)o1,-13%,6%,23µM*,-9%,?,-9%
CCc1ccc(C2=CSC3=NCCN23)cc1,-6%,/,?,6%,-3%,-2%
CSc1ccccc1NC(=O)CN(C)C(=O)C1CCN(C(=O)Nc2ccccc2)CC1,-8%,2%,-3%,13%,-2%,-1%
O=C(COC(=O)CCc1nc2ccccc2c(=O)[nH]1)Nc1ccccc1OC(F)F,-14%,0%,18%,-2%,3%,-2%
CSc1nsc(SCC(=O)N2CCCc3ccccc32)n1,-12%,3%,29µM*,0%,?,0%
CC(C)=C(C#N)c1nc2ccccc2s1,-7%,3%,-12%,8%,-5%,-28%
SMILES,PLK1 PBD block,TDP1 block,DT40 TDP1 no CPT,VDR inhibitor,DT40 TDP1 CPT,GCN5L2 inh
CCc1c(C)nc2ncnn2c1N1CCC(C(=O)Nc2ccc(C)cc2)CC1,-7%,3%,15µM*,-1%,21µM*,-11%
CC(=O)Nc1ccc(CN(C)c2c(C)nc3ccc(C(=O)N4CCN(C(=O)c5ccco5)CC4)cn23)cc1,0%,/,-16%,/,2%,/
COCCNc1nc(NCc2cccc(OC)c2)c2sc(-c3ccccc3)cc2n1,-1%,/,13µM*,/,18µM*,/
O=C(CN1C(=O)C(c2ccc(F)cc2)=NC12CCCCCC2)Nc1ccccc1Cl,/,0%,23µM*,19%,?,7%
O=C(Nc1nccs1)C1CCCN(S(=O)(=O)c2cccc3cccnc23)C1 (stereo not given),-5%,7%,15µM*,4%,?,-2%
Cn1c(SCC(=O)NC2CC2)nnc1-c1ccco1,-5%,4%,0%,6%,-5%,0%
CC/C(=C(\c1ccccc1)c1ccc(OCCN(C)C)cc1)c1ccc(O)cc1,/,14%,/,/,/,/
Cc1ccc(Nc2nc(C)cc(C)c2C(N)=O)c(C)c1,-4%,4%,6.5µM*,-16%,?,-5%
COc1cc(OC)c(NC(=O)Nc2cccc(OCc3cc(=O)n4ccccc4n3)c2)cc1Cl,/,3%,13µM*,-7%,18µM*,0%
CCCCCCCNC(=O)C1(CC2CC(c3cccc(Br)c3)=NO2)CCN(C(=O)C2CCCC2)CC1 (stereo not given),-4%,2%,?,-6%,21µM*,-17%
CC(=O)n1c(C=Nc2ccc(Cl)cc2)c(O)c2ccccc21,6.7µM*,10%,-24%,7%,-4%,-3%
COc1ccc(OC)c(-c2nc(C(=O)NCC3CCCO3)cc3c2[nH]c2ccccc23)c1 (stereo not given),-11%,/,21µM*,-9%,18µM*,-21%
CC(=O)Nc1ccc(CN(C)c2c(C)nc3ccc(C(=O)N4CCN(C(C)=O)CC4)cn23)cc1,-7%,/,26%,/,9%,/
COc1cc(NC(=O)COCc2cc(-c3ccc(F)cc3)on2)cc(OC)c1OC,/,0%,9.2µM*,4%,13µM*,-5%
CCOC(=O)[C@]12CCCC=C1N(Cc1cccc3ccccc13)C(=O)[C@H](CC(=O)N1CCCCC1)C2,-19%,/,26µM*,/,18µM*,/
Cc1cc(C)nc(SCC(CSc2nc(C)cc(C)n2)C(=O)O)n1,-10%,-2%,-7%,-18%,3%,3%
